Test in all cases: yeast three-hybrid, YBZ-1, SC-Leu-His + 0.5 mM 3-AT, 4 days
Settings in all cases: tags: N-Gal4 AD-HA kept; label: inside an RPR1-promoter hybrid RNA with tandem MS2 sites; ssRNA

One assay concerns the target PUM1 PUF domain R7-RAS (Homo sapiens, UniProt Q14671 828-1176, S1079R;N1080A;E1083S). In a few lines:
(§1)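 The interaction score is the log change in how often each variant appears, from input to selection. Frequencies came from PCR-amplified, Illumina-sequenced repeat regions of Pumilio-1 PUF domain libraries grown in strain YBZ-1 (LexA–MS2 coat fusion, HIS3 reporter) alongside matching RNA elements. Input plates were SC-Leu and selection plates were SC-Leu-His + 0.5 mM 3-AT, each for four days, and the log2 calculation used a pseudocount of 1 where a variant was absent.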

For a further assay, the target named is PUM1 PUF domain R1-FAR (Homo sapiens, UniProt Q14671 828-1176, S863F;R864A;Q867R). In a few lines: as §1
The target of a further assay is PUM1 PUF domain R1-GMR (Homo sapiens, UniProt Q14671 828-1176, S863G;R864M;Q867R). In a few lines:
as §1

Another assay addresses PUM1 PUF domain R4-LGC (Homo sapiens, UniProt Q14671 828-1176, N971L;H972G;Q975C). In a few lines: as §1
For the next assay, the target named is T1, PUM1 PUF domain R6-IWS (Homo sapiens, UniProt Q14671 828-1176, N1043I;Y1044W;Q1047S).
T1 sequence: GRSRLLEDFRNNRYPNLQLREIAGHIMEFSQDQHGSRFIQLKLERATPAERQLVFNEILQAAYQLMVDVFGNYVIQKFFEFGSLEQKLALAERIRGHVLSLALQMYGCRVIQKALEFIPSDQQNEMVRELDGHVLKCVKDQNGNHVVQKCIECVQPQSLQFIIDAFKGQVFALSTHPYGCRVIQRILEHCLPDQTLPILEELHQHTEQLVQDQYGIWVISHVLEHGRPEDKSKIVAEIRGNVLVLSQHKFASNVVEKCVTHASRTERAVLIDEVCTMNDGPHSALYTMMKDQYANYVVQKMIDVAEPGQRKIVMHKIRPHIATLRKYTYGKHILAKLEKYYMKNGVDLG
In a few lines: as §1

In another assay the target is PUM1 PUF domain R2-EHL (Homo sapiens, UniProt Q14671 828-1176, N899E;Y900H;Q903L). In a few lines: as §1
Another assay has as its target PUM1 PUF domain R5-RLD (Homo sapiens, UniProt Q14671 828-1176, C1007R;R1008L;Q1011D). In a few lines:
as §1

For another assay, the target named is PUM1 PUF domain R2-RVN (Homo sapiens, UniProt Q14671 828-1176, N899R;Y900V;Q903N). In a few lines:
as §1

For a further assay, the target named is PUM1 PUF domain R8-SFQ (Homo sapiens, UniProt Q14671 828-1176, N1122S;Y1123F). In a few lines: as §1

On to “GGCUAGAACUAGUGGAUCCCCCGGCGCCCGGCGGCUCGAGCCCGGGUAAGUUUAAAUAGUCUGCAUGCCGCCGGGCGCCAUGCCUGCAGGUCGACUCUAGAAAACAUG”, for which the binding signal in the assay with PUM1 PUF domain R7-RAS is 2.46 log2 enrichment (interaction score).

Regarding “GGCUAGAACUAGUGGAUCCCCCGGCGCCCGGCGGCUCGAGCCCGGGUAAGUGUAAAUUGUCUGCAUGCCGCCGGGCGCCAUGCCUGCAGGUCGACUCUAGAAAACAUG”, the binding signal is 4.18 log2 enrichment (interaction score) with PUM1 PUF domain R1-FAR and 1.96 log2 enrichment (interaction score) in the assay with PUM1 PUF domain R1-GMR.

For “GGCUAGAACUAGUGGAUCCCCCGGCGCCCGGCGGCUCGAGCCCGGGUAAGUGUAAAUCGUCUGCAUGCCGCCGGGCGCCAUGCCUGCAGGUCGACUCUAGAAAACAUG”, the binding signal is 0.5 log2 enrichment (interaction score) with PUM1 PUF domain R1-FAR and 3.57 log2 enrichment (interaction score) in the assay with PUM1 PUF domain R1-GMR.

In the case of “GGCUAGAACUAGUGGAUCCCCCGGCGCCCGGCGGCUCGAGCCCGGGUAAGUGUAAAUAGUCUGCAUGCCGCCGGGCGCCAUGCCUGCAGGUCGACUCUAGAAAACAUG”, the values for the binding signal with PUM1 PUF domain R4-LGC and with PUM1 PUF domain R6-IWS were 4 log2 enrichment (interaction score) and 2.75 log2 enrichment (interaction score), respectively.

Take “GGCUAGAACUAGUGGAUCCCCCGGCGCCCGGCGGCUCGAGCCCGGGUAAGUGUAAAAAGUCUGCAUGCCGCCGGGCGCCAUGCCUGCAGGUCGACUCUAGAAAACAUG”: the binding signal with PUM1 PUF domain R2-EHL was 3.07 log2 enrichment (interaction score).

As for “GGCUAGAACUAGUGGAUCCCCCGGCGCCCGGCGGCUCGAGCCCGGGUAAGUGUCAAUAGUCUGCAUGCCGCCGGGCGCCAUGCCUGCAGGUCGACUCUAGAAAACAUG”, the binding signal in the assay with PUM1 PUF domain R5-RLD was 2.78 log2 enrichment (interaction score).

As for “GGCUAGAACUAGUGGAUCCCCCGGCGCCCGGCGGCUCGAGCCCGGGUAAGUGUUAAUAGUCUGCAUGCCGCCGGGCGCCAUGCCUGCAGGUCGACUCUAGAAAACAUG”, the binding signal with PUM1 PUF domain R5-RLD is 0.72 log2 enrichment (interaction score).

“GGCUAGAACUAGUGGAUCCCCCGGCGCCCGGCGGCUCGAGCCCGGGUAAGUGUAAAGAGUCUGCAUGCCGCCGGGCGCCAUGCCUGCAGGUCGACUCUAGAAAACAUG”: the binding signal in the assay with PUM1 PUF domain R2-RVN is 3.32 log2 enrichment (interaction score).

For “GGCUAGAACUAGUGGAUCCCCCGGCGCCCGGCGGCUCGAGCCCGGGUAAGCGUAAAUAGUCUGCAUGCCGCCGGGCGCCAUGCCUGCAGGUCGACUCUAGAAAACAUG”, in the assay with PUM1 PUF domain R8-SFQ, the binding signal is 2.84 log2 enrichment (interaction score).

For the origin of these results see publication PMC8384837, “Expanding the binding specificity for RNA recognition by a PUF domain”.
